Assay results taken from PubChem BioAssay (NCATS).
Records with an inconclusive call do not appear. The source made the active and inactive calls. Calls follow the shape of the dose curve; as a rule, active = well fitted activation curve with a large enough effect in the main read-out, with a control signal flat (not every such curve was filed as active); inconclusive = small, poorly fitted or top-dose-only effect, or effect the other way, or a change in a side signal; inactive = flat fitted curve, though single readings scatter.

Each molecule was assayed against 3',5'-cyclic-AMP phosphodiesterase 4B (Homo sapiens) (UniProt Q07343) (assay: qHTS Assay for Inhibitors of PDE-IV (AID 607)). Settings: HEK293 ACTOne CNG channel cells, membrane potential fluorescence; series mostly up to 22.9 µM.
3',5'-cyclic-AMP phosphodiesterase 4B (Homo sapiens), sequence (Q07343 whole entry, looked up): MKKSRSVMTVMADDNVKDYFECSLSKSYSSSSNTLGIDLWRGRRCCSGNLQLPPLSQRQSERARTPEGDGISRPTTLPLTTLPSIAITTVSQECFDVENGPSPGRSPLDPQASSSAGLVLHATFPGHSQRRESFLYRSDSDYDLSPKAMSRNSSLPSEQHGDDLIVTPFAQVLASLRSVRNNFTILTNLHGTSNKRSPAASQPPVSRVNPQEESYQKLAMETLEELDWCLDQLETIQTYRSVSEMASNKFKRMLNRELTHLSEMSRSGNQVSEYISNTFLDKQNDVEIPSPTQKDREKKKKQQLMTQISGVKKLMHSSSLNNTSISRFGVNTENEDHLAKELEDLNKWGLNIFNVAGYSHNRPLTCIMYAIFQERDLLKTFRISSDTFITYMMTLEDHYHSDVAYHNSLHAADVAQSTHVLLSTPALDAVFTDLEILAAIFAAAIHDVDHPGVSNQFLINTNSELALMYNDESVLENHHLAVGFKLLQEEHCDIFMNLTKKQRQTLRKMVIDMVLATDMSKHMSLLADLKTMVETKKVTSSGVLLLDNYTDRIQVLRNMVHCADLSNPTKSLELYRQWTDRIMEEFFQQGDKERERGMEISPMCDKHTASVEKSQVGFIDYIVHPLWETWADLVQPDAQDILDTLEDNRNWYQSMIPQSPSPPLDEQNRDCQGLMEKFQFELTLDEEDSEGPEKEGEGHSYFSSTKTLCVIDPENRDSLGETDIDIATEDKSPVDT
How it was run: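 HEK293 ACTOne cells with CNG channel (1000/well), endogenous PDE4; membrane potential dye, compounds up to 22.9 uM final. Fluorescence Ex 535/Em 590; RO 20-1724 (100 uM final) as reference.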

Compound | outcome
O=C1c2ccccc2-c2n[nH]c3cccc1c23 | inactive
O=C(O)c1cc(=O)c2c(OCC(O)COc3cccc4oc(C(=O)O)cc(=O)c34)cccc2o1 | inactive
CC(C)c1ccc2c(c1)c(SC(C)(C)C)c(CC(C)(C)C(=O)O)n2Cc1ccc(Cl)cc1 | inactive
O=c1cc(N2CCOCC2)oc2c(-c3ccccc3)cccc12 | inactive
Nc1cc(C(Cl)=C(Cl)Cl)c(S(N)(=O)=O)cc1S(N)(=O)=O | inactive
